# About 8,800 targets were measured; listed, in parts, are those with a hit and a random draw of the rest. About 0.5% of all pairs of compound and target were hits.
# Key:
# Assay in all cases: log2 fold change, soluble protein after heating vs DMSO (PISA); higher = thermal stabilisation; K562 lysate, 10 uM; active = over 0.2 and 3.5 SD of the protein, either way, in both replicates (recomputed)
# erlotinib = compound: C#Cc1cccc(Nc2ncnc3cc(OCCOC)c(OCCOC)cc23)c1 [erlotinib]
# Procedure, shortened: (§1)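 Following dounce homogenisation of K562 pellets in PBS pH 7.4 with 1 mM MgCl2, crude extract at 1 mg/mL protein was incubated for 30 min with 10 μM compound. Aliquots were then heated for 3 min over 48°C-58°C and pooled, NP-40 was added to 0.5% at 4°C, and soluble protein was recovered as the supernatant at 21,000xg for 90 min. Channel-sum-equalised TMTpro 16plex LC-MS/MS quantified this protein. Each value, from duplicates, is a log-two fold change in thermal stability relative to solvent controls.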
# [1] = compound: C/C(=N\NC(=O)C1=CC(=CC=C1)S(=O)(=O)N2CCOCC2)/C3=C(C=CC(=C3)Cl)O
# Procedure, shortened: as §1
# [2] = compound: C1=CC(=CC=C1C2=NC3=C(N2)C=C(C=C3)C(=O)N)OC4=CC=C(C=C4)Cl
# Procedure, shortened: as §1
# [3] = compound: C1=CC2=C(C=CC(=C2)/C=C\3/C(=O)NC(=NCC4=CC=CS4)S3)N=C1
# Procedure, shortened: as §1
# [4] = compound: C1=CC2=NC=CN=C2C=C1/C=C/3\C(=O)NC(=O)S3
# Procedure, shortened: as §1
# [5] = compound: C1=CC=C(C=C1)C2=NC(=C(N2)C3=CC=NC=C3)C4=CC(=C(C=C4)Cl)O
# Procedure, shortened: as §1
# [6] = compound: C1=CC=C2C(=C1)C3=NNC4=CC=CC(=C43)C2=O
# Procedure, shortened: as §1
# [7] = compound: C1CCN(C1)C(=O)NC2=CC=CC(=C2)NC3=NC=C(C(=N3)NCCC4=CN=CN4)Br
# Procedure, shortened: as §1
# [8] = compound: C1CN(CCC1(CC2=CC=C(C=C2)Cl)N)C3=NC=NC4=C3C=CN4
# Procedure, shortened: as §1
# IRAK-1-4 Inhibitor I = compound: C1COCCN1CCN2C3=CC=CC=C3N=C2NC(=O)C4=CC(=CC=C4)[N+](=O)[O-] [IRAK-1-4 Inhibitor I]
# Procedure, shortened: as §1
# ibrutinib = compound: C=CC(=O)N1CCC[C@@H](n2nc(-c3ccc(Oc4ccccc4)cc3)c3c(N)ncnc32)C1 [ibrutinib]
# Procedure, shortened: as §1
# [9] = compound: CC(=O)c1cnc2ccc(-c3cc(Cl)c(O)c(Cl)c3)nc2c1N[C@H]1CC[C@H](CN(C)C)CC1
# Procedure, shortened: as §1
# ralimetinib = compound: CC(C)(C)Cn1c(N)nc2ccc(-c3[nH]c(C(C)(C)C)nc3-c3ccc(F)cc3)nc21 [ralimetinib]
# Procedure, shortened: as §1
# [10] = compound: CC(C)(O)CC(=O)NCCn1ccc2ncnc(Nc3ccc(Oc4cccc(C(F)(F)F)c4)c(Cl)c3)c21
# Procedure, shortened: as §1
# [11] = compound: CC(C)C1=C2N=C(C=C(N2N=C1)NCC3=CC=CC=C3)NCCCCCCN
# Procedure, shortened: as §1
# [12] = compound: CC1=C(C(CC(=O)N1)C2=CC=C(C=C2)C(F)(F)F)C(=O)NC3=C(C=C4C(=C3)C=NN4)F
# Procedure, shortened: as §1
# [13] = compound: CC1=C(C2=C(C=C1)C(=O)C3=CC=CC=C3N2CCCN)C
# Procedure, shortened: as §1
# [14] = compound: CC1=C(C=C(C=C1)NC(=O)C2=CC(=CC=C2)C(C)(C)C#N)NC3=CC4=C(C=C3)N=CN(C4=O)C
# Procedure, shortened: as §1
# [15] = compound: CC1=C(C=C(C=C1)NC(=O)C2=CC(=CC=C2)N(C)C)NC(=O)C3=CC=C(C=C3)O
# Procedure, shortened: as §1
# [16] = compound: CC1=CC=C(C=C1)SC2=C3C=C(SC3=CN=C2)C(=O)N
# Procedure, shortened: as §1
# Sequence of UniProt Q07666 (Q07666 whole entry, looked up): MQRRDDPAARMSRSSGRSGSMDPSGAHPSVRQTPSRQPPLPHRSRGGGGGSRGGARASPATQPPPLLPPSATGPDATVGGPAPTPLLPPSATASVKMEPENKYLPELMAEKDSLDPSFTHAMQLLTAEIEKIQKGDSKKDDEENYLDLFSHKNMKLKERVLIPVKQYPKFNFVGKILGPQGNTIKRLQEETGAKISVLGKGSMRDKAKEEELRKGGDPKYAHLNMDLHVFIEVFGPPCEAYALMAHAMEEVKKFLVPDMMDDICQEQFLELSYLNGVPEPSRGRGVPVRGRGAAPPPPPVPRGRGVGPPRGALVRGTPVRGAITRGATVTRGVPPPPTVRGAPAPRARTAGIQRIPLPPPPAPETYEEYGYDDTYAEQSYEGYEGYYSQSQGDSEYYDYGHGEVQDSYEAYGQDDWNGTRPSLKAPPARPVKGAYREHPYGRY
# Sequence of UniProt Q14527 (Q14527 whole entry, looked up): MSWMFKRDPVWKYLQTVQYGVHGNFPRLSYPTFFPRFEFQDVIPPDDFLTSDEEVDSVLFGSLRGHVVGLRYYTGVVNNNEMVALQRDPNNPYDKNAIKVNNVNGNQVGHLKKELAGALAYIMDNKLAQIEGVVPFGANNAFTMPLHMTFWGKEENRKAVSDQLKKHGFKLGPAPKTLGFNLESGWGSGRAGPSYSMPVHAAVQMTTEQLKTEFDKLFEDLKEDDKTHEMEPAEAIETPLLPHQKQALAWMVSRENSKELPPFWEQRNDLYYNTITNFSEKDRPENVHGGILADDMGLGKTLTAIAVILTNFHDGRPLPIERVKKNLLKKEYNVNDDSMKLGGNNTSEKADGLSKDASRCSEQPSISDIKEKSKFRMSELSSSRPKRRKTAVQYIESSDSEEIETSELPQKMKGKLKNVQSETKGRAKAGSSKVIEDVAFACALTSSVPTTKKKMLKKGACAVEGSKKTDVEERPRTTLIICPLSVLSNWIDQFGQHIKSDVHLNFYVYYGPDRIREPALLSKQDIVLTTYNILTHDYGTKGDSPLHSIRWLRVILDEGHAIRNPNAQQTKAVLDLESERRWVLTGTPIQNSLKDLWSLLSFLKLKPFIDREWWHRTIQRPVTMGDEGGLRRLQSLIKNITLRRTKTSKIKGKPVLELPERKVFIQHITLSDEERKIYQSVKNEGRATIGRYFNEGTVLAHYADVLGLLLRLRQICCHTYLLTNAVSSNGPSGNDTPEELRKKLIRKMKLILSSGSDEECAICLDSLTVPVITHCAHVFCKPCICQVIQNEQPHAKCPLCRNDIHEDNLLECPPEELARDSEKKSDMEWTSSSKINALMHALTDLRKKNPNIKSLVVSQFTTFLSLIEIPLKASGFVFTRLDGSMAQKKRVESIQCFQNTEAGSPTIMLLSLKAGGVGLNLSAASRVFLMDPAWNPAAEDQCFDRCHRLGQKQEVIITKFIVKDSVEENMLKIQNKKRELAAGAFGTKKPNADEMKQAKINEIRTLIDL
# Sequence of UniProt Q9ULR0 (Q9ULR0 whole entry, looked up): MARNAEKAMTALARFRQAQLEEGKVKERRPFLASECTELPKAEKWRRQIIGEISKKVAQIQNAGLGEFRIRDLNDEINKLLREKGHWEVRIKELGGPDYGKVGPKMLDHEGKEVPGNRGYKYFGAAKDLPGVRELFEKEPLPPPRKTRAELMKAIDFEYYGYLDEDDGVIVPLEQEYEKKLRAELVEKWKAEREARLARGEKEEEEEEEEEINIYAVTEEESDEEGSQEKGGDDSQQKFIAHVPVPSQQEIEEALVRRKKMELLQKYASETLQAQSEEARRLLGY
# Sequence of UniProt O94927 (O94927 whole entry, looked up): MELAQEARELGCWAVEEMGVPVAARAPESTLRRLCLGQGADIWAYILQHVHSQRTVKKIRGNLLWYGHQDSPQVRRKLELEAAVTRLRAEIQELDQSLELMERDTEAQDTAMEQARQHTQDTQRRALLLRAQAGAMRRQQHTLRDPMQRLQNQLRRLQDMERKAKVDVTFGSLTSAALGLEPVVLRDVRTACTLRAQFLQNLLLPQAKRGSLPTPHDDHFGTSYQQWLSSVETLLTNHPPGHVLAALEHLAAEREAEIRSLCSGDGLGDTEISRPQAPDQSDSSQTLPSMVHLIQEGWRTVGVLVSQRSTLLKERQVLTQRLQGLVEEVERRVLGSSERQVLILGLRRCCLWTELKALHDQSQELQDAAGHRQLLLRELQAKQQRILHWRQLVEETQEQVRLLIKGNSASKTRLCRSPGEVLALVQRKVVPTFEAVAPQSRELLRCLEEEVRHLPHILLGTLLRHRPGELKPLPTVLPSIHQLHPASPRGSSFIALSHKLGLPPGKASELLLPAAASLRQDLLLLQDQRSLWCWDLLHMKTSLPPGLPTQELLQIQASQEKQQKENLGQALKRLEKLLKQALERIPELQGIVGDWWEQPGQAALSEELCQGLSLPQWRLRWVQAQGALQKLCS
# Sequence of UniProt P04792 (P04792 whole entry, looked up): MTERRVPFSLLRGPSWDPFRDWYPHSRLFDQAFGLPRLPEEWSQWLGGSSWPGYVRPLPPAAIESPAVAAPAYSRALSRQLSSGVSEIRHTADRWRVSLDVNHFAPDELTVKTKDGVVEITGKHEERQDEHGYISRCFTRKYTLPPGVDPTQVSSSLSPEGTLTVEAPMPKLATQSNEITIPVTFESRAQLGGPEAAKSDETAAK
# Sequence of UniProt Q9NWZ3 (Q9NWZ3 whole entry, looked up): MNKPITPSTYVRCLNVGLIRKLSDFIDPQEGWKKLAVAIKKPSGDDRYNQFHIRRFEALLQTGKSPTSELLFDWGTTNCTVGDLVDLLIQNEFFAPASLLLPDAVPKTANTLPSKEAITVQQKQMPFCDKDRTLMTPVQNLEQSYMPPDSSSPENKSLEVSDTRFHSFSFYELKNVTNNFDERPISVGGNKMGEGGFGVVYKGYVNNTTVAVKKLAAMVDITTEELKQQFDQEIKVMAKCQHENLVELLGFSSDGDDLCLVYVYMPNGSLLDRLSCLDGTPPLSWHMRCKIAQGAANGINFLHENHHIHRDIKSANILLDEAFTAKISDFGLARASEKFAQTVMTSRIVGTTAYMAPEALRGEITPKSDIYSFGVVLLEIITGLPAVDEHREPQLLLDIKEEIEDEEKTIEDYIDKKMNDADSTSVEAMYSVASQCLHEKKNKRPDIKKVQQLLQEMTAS
# Sequence of UniProt Q96AB3 (Q96AB3 whole entry, looked up): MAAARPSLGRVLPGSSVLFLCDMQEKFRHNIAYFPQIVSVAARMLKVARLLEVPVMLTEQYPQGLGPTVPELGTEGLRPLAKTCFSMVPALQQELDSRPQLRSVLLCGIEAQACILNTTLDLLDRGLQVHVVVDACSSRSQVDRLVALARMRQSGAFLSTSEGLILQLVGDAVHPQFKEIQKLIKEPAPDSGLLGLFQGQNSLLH
# Sequence of UniProt Q03013 (Q03013 whole entry, looked up): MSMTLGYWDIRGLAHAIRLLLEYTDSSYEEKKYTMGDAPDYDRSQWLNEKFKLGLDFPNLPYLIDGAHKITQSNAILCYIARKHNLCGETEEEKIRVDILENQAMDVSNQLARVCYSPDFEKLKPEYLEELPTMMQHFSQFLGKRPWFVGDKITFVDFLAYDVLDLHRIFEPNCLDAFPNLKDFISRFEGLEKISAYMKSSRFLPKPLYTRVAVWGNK
# Sequence of UniProt Q13322 (Q13322 whole entry, looked up): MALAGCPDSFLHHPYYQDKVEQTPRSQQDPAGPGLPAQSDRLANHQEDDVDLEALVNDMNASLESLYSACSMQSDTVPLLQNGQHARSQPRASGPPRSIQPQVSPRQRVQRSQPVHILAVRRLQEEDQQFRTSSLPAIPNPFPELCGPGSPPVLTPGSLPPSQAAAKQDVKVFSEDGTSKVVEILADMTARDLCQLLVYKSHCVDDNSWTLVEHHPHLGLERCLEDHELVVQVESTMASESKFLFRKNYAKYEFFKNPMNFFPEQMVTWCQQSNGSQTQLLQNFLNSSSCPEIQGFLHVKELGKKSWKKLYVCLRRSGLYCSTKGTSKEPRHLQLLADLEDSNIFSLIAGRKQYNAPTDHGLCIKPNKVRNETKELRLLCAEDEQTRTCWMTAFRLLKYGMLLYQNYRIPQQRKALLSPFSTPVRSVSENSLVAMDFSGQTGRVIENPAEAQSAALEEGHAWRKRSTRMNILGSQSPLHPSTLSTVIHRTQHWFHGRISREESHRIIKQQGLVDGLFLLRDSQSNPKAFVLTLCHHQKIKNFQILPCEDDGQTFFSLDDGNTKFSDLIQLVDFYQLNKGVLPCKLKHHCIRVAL
# Sequence of UniProt Q9NPR9 (Q9NPR9 whole entry, looked up): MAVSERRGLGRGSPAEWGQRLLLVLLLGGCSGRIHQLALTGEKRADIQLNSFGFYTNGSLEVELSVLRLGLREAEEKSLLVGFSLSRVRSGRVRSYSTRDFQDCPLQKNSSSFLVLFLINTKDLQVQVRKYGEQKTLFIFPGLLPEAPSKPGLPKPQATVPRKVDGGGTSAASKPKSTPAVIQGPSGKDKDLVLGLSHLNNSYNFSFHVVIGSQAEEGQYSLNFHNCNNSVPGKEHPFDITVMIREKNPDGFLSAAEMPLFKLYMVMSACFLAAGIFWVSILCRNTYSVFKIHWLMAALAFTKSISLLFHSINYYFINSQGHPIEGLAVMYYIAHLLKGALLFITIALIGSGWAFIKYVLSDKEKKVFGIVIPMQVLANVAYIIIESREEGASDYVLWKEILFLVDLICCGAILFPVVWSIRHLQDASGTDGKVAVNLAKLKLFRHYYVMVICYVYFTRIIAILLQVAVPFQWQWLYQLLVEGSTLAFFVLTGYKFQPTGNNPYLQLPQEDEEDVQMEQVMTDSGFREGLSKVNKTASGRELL
# Sequence of UniProt P36969 (P36969 whole entry, looked up): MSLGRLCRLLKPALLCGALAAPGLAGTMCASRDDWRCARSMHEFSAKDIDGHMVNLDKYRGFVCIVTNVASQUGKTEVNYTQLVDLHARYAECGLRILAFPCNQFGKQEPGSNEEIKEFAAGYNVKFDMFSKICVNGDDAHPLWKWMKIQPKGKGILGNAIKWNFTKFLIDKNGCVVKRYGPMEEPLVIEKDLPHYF
Target,log2 fold change (erlotinib),log2 fold change [1],log2 fold change [2],log2 fold change [3],log2 fold change [4],log2 fold change [5],log2 fold change [6],log2 fold change [7],log2 fold change [8],log2 fold change (IRAK-1-4 Inhibitor I),log2 fold change (ibrutinib),log2 fold change [9],log2 fold change (ralimetinib),log2 fold change [10],log2 fold change [11],log2 fold change [12],log2 fold change [13],log2 fold change [14],log2 fold change [15],log2 fold change [16]
GLYR1 (UniProt Q49A26),0.025 (inactive),0.061 (inactive),-0.018 (inactive),0.021 (inactive),0.041 (inactive),0.029 (inactive),-0.01 (inactive),0.11 (inactive),0.035 (inactive),0.006 (inactive),0.113 (inactive),0.017 (inactive),0.038 (inactive),-0.15 (inactive),0.033 (inactive),0.07 (inactive),-0.339 (active),0.126 (inactive),0.106 (inactive),0.032 (inactive)
HSPA8 (UniProt E9PK54),0.045 (inactive),-0.222 (inactive),-0.045 (inactive),-0.099 (inactive),0.014 (inactive),-0.044 (inactive),0 (inactive),-0.043 (inactive),-0.008 (inactive),-0.141 (inactive),0.065 (inactive),-0.086 (inactive),-0.013 (inactive),-0.132 (inactive),0.004 (inactive),-0.019 (inactive),0.008 (inactive),-0.076 (inactive),-0.019 (inactive),0.014 (inactive)
IRAK4 (UniProt Q9NWZ3),-0.03 (inactive),-0.071 (inactive),-0.037 (inactive),-0.019 (inactive),0.037 (inactive),0.015 (inactive),0.223 (inactive),0.3 (active),-0.037 (inactive),0.006 (inactive),0 (inactive),0.195 (inactive),0 (inactive),-0.018 (inactive),-0.01 (inactive),-0.018 (inactive),-0.011 (inactive),-0.018 (inactive),0.008 (inactive),-0.041 (inactive)
ISY1 isoform 1 (UniProt Q9ULR0),0.022 (inactive),0.07 (inactive),0.02 (inactive),0.06 (inactive),0.018 (inactive),0.004 (inactive),-0.004 (inactive),0.031 (inactive),0.068 (inactive),0.014 (inactive),0.019 (inactive),0.028 (inactive),0.007 (inactive),-0.029 (inactive),-0.056 (inactive),-0.019 (inactive),-0.157 (inactive),-0.006 (inactive),-0.02 (inactive),-0.04 (inactive)
GTF2H4 (UniProt Q92759),-0.013 (inactive),-0.049 (inactive),-0.013 (inactive),0.037 (inactive),-0.059 (inactive),-0.001 (inactive),0.141 (inactive),0.056 (inactive),-0.004 (inactive),-0.044 (inactive),0.039 (inactive),0.003 (inactive),0.058 (inactive),-0.006 (inactive),0.021 (inactive),0.054 (inactive),-0.014 (inactive),-0.015 (inactive),0.052 (inactive),0.037 (inactive)
KHDRBS1 (UniProt Q07666),-0.013 (inactive),0.001 (inactive),-0.035 (inactive),0.009 (inactive),-0.038 (inactive),0.006 (inactive),-0.016 (inactive),0.026 (inactive),0.037 (inactive),-0.013 (inactive),0.023 (inactive),-0.517 (active),-0.021 (inactive),-0.009 (inactive),0.016 (inactive),0.023 (inactive),0.007 (inactive),-0.026 (inactive),0 (inactive),0.044 (inactive)
HAUS5 (UniProt O94927),0.046 (inactive),0.021 (inactive),-0.071 (inactive),-0.015 (inactive),-0.045 (inactive),-0.009 (inactive),0.113 (inactive),0.031 (inactive),-0.017 (inactive),0.033 (inactive),0 (inactive),0.002 (inactive),0.034 (inactive),0.017 (inactive),0.027 (inactive),-0.027 (inactive),0 (inactive),0 (inactive),0.033 (inactive),0.021 (inactive)
HSPB1 (UniProt P04792),0.004 (inactive),-0.03 (inactive),0.03 (inactive),-0.012 (inactive),0.001 (inactive),-0.009 (inactive),0.034 (inactive),-0.013 (inactive),-0.025 (inactive),0.006 (inactive),-0.015 (inactive),-0.008 (inactive),0.022 (inactive),-0.016 (inactive),0.012 (inactive),0 (inactive),0.016 (inactive),-0.117 (inactive),0.006 (inactive),0.003 (inactive)
GRK6 isoform 2 (UniProt P43250),-0.014 (inactive),-0.126 (inactive),0.015 (inactive),-0.009 (inactive),-0.046 (inactive),-0.063 (inactive),0.284 (inactive),-0.161 (inactive),0.108 (inactive),0.053 (inactive),0.083 (inactive),0.04 (inactive),-0.073 (inactive),-0.068 (inactive),-0.036 (inactive),0.021 (inactive),-0.092 (inactive),0.048 (inactive),-0.049 (inactive),-0.005 (inactive)
GPX4 (UniProt P36969),0.02 (inactive),0.051 (inactive),-0.037 (inactive),-0.016 (inactive),0.04 (inactive),-0.029 (inactive),-0.06 (inactive),0.024 (inactive),0.021 (inactive),0.012 (inactive),-0.013 (inactive),0.01 (inactive),0.011 (inactive),0.018 (inactive),-0.004 (inactive),0.006 (inactive),-0.002 (inactive),0.014 (inactive),0.003 (inactive),0.039 (inactive)
GPR108 (UniProt Q9NPR9),0.035 (inactive),0.022 (inactive),0 (inactive),0.066 (inactive),0.015 (inactive),0.056 (inactive),-0.028 (inactive),-0.015 (inactive),0.03 (inactive),-0.026 (inactive),-0.017 (inactive),-0.063 (inactive),0.001 (inactive),-0.024 (inactive),-0.08 (inactive),0.039 (inactive),0.049 (inactive),0.027 (inactive),-0.062 (inactive),-0.004 (inactive)
GRB10 (UniProt Q13322),0.027 (inactive),-0.004 (inactive),-0.06 (inactive),0.013 (inactive),-0.03 (inactive),0.016 (inactive),0.019 (inactive),0.073 (inactive),0.054 (inactive),-0.039 (inactive),0.015 (inactive),-0.039 (inactive),-0.006 (inactive),-0.032 (inactive),0.014 (inactive),0.04 (inactive),-0.015 (inactive),-0.032 (inactive),-0.006 (inactive),0.066 (inactive)
ISOC2 (UniProt Q96AB3),-0.018 (inactive),0.003 (inactive),0.001 (inactive),-0.035 (inactive),-0.006 (inactive),-0.072 (inactive),0.003 (inactive),-0.007 (inactive),-0.001 (inactive),0.053 (inactive),0.017 (inactive),-0.021 (inactive),0.056 (inactive),0.024 (inactive),0.014 (inactive),-0.004 (inactive),-0.131 (inactive),0.054 (inactive),0.041 (inactive),0.035 (inactive)
HLTF (UniProt Q14527),0.052 (inactive),-0.019 (inactive),0.081 (inactive),-0.003 (inactive),-0.032 (inactive),-0.028 (inactive),0.008 (inactive),-0.053 (inactive),0.015 (inactive),-0.019 (inactive),0.016 (inactive),0.054 (inactive),0.024 (inactive),-0.017 (inactive),-0.023 (inactive),0.046 (inactive),0.048 (inactive),-0.022 (inactive),0.003 (inactive),-0.018 (inactive)
H4C1 (UniProt P62805),0.065 (inactive),0.499 (inactive),-0.023 (inactive),-0.042 (inactive),-0.024 (inactive),0.252 (inactive),-0.008 (inactive),0.067 (inactive),-0.052 (inactive),-0.067 (inactive),0.055 (inactive),-0.008 (inactive),-0.078 (inactive),-0.037 (inactive),-0.046 (inactive),0.075 (inactive),-0.082 (inactive),0.011 (inactive),-0.022 (inactive),0.008 (inactive)
GSTM4 (UniProt Q03013),0.006 (inactive),-0.044 (inactive),-0.073 (inactive),-0.026 (inactive),0.141 (inactive),0.046 (inactive),-0.025 (inactive),-0.109 (inactive),-0.025 (inactive),-0.064 (inactive),-0.139 (inactive),-0.006 (inactive),-0.013 (inactive),-0.051 (inactive),-0.079 (inactive),0.096 (inactive),0.037 (inactive),-0.136 (inactive),-0.027 (inactive),0.042 (inactive)

# From the supplement of paper PMC10849652
